Reference: PubChem BioAssay (Tox21)
Values joined by “and” are separate entries in the source; they are usually repeats but may differ in a detail not shown here. Equal entries are not always repeated. Results filed as inconclusive are left out. Some compounds were tested as several samples or in several runs, with calls that do not always agree. Active and inactive are the calls of the source. Calls come from the whole dose curve; as a rule, active = well fitted cell-killing curve with a large enough effect in the repeat runs; inconclusive = weak or mixed curves, or effect the other way; inactive = no such curve, though single readings can be large or run the other way.

Test: qHTS assay to identify aromatase inhibitors - cell viability counter screen (AID 743084);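 note: cells stimulated with testosterone during compound exposure; nearly all actives have a fitted effect of over 55% in size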
Conditions: MCF-7 aro ERE viability, CellTiter-Fluor, 24 h; series mostly up to 70.3 µM
Potency is the fitted concentration of half-maximal effect.

Row | Compound | Potency
1 | Clc1ccc(C(c2ccccc2Cl)C(Cl)(Cl)Cl)cc1 (stereo unspecified) | inactive
2 | OC(c1ccc(Cl)cc1)(c1ccc(Cl)cc1)C(Cl)(Cl)Cl | 61.1 µM (active)
3 | C[C@]12CC[C@H]3[C@@H](CCC4=CC(=O)CC[C@@]43C)[C@@H]1CC[C@@H]2O | inactive
4 | CC(C)(C)c1cc([N+](=O)[O-])cc(C(C)(C)C)c1O | 21.7 µM (active)
5 | CCc1nn(C)c(C(=O)NCc2ccc(C(C)(C)C)cc2)c1Cl | 61.1 µM (active)
6 | CCOP(=O)(NC(C)C)Oc1ccc(SC)c(C)c1 (stereo unspecified) | inactive
7 | CC[C@H](C)[C@H]1O[C@]2(C=C[C@@H]1C)C[C@@H]1C[C@@H](C/C=C(\C)[C@@H](O[C@H]3C[C@H](OC)[C@@H](O[C@H]4C[C@H](OC)[C@@H](O)[C@H](C)O4)[C@H](C)O3)[C@@H](C)/C=C/C=C3\CO[C@@H]4[C@H](O)C(C)=C[C@@H](C(=O)O1)[C@]34O)O2 | inactive and 18.1 µM (active)
8 | CCN(CC)C(=S)[S-].CCN(CC)C(=S)[S-].[Zn+2] | 0.096 µM (active)
9 | O=C(CCl)Nc1ccccc1 | 27.3 µM (active)
10 | O=C(CCl)C(Cl)Cl | 8.71 µM (active)
11 | CCCCCCCCc1ccc(O)cc1 | 21.8 µM (active)
12 | CCCCCCCCCCCCCCC(Br)C(=O)O (stereo unspecified) | inactive
13 | O=c1ssc(Cl)c1Cl | 17.2 µM (active)
14 | CC(=O)[O-].CC(=O)[O-].O.O.[Cd+2] | 42.7 µM (active)
15 | Oc1ccc(C2(c3ccc(O)cc3)CCCCC2)cc1 | 25.9 µM (active)
16 | COC12CC[C@@]3(C[C@@H]1C(C)(O)C(C)(C)C)[C@H]1Cc4ccc(O)c5c4[C@@]3(CCN1CC1CC1)[C@H]2O5 (stereo partly specified) | 60.7 µM (active)
17 | CC(C)(C)C(O)/C(=C\c1ccc(Cl)cc1Cl)n1cncn1 (stereo unspecified) | 74 µM (active)
18 | C=CC(=O)OCCCCOC(=O)C=C | 48.6 µM (active)
19 | CCCCCCCCCCCCBr | inactive
20 | C1CCC2CCCCC2C1 (stereo unspecified) | inactive
21 | COc1ccc(N)cc1N | 12.6 µM (active)
22 | CC(C)C1CCC(Cc2ccc(Cl)cc2)C1(O)Cn1cncn1 (stereo unspecified) | 24.1 µM (active)
23 | Clc1ccc(COC(Cn2ccnc2)c2ccc(Cl)cc2Cl)cc1 (stereo unspecified) | 33.5 µM (active) and 45.3 µM (active) and 60.9 µM (active)
24 | N#CCCC(Br)(C#N)CBr (stereo unspecified) | 27.3 µM (active)
25 | CCOCCOC(C)=O | inactive
26 | O=CC(Br)(Br)Br | 6.84 µM (active)
